Compound in the assay: Nc1ncnc2c1ncn2[C@@H]1O[C@H](COP(=O)(O)OP(=O)(O)NP(=O)(O)O)[C@@H](O)[C@H]1O [adenylyl imidodiphosphate]
Put plainly: NP40-soluble protein abundance relative to vehicle (solubility fold change) (ratio); higher = more soluble protein in presence of AMP-PNP. The essentials: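 Each value is a fold change relative to the detergent-processed vehicle, calculated per replicate from vsn-normalised intensities. Jurkat crude lysate received eight concentrations (0.1 to 10 mM) for 10 min at room temperature and 3 min at 37 °C, then was solubilised in 0.8% NP40 with benzonase (60 min, 4 °C). The ultracentrifuged supernatant was TMT-labelled and run by LC-MS/MS in three independent experiments.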

± gives the standard deviation of the averaged measurements. About 6,200 targets were measured; listed, in parts, are those with the largest changes and a random draw of the rest.

UniProt Q9H0E3, sequence (Q9H0E3 whole entry, one chain of several): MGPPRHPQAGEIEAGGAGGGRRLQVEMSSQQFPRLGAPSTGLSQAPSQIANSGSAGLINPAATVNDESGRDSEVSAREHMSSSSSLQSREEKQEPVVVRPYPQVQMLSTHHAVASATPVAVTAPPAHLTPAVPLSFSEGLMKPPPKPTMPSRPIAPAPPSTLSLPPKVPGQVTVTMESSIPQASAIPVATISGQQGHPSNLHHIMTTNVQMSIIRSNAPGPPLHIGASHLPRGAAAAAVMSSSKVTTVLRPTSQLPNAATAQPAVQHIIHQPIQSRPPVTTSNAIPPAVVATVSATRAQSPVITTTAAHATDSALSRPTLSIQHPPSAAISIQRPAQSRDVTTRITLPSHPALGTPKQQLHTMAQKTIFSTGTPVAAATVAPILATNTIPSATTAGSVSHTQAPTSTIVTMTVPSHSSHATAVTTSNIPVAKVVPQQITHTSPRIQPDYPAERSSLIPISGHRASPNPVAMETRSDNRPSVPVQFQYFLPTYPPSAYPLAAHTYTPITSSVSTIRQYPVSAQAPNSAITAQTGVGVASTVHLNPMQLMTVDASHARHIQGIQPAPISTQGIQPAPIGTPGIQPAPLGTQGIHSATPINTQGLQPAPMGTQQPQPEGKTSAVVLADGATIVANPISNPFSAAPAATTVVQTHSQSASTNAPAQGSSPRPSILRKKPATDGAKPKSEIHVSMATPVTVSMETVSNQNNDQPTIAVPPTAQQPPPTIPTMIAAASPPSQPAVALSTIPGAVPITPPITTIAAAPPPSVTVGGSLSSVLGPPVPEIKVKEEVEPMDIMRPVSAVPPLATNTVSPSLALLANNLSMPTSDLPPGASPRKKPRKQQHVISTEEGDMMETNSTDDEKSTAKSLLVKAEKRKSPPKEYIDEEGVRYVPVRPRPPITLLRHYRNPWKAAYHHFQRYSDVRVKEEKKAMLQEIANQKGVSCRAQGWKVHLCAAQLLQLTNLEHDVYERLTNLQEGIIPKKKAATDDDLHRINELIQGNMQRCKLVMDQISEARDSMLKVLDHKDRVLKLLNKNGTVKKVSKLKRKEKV
UniProt O96015, sequence (O96015 whole entry, one chain of several): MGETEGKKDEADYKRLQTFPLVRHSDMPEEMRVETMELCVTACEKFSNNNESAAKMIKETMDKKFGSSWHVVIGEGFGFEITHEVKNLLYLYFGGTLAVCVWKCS
UniProt Q92800, sequence (Q92800 whole entry, one chain of several): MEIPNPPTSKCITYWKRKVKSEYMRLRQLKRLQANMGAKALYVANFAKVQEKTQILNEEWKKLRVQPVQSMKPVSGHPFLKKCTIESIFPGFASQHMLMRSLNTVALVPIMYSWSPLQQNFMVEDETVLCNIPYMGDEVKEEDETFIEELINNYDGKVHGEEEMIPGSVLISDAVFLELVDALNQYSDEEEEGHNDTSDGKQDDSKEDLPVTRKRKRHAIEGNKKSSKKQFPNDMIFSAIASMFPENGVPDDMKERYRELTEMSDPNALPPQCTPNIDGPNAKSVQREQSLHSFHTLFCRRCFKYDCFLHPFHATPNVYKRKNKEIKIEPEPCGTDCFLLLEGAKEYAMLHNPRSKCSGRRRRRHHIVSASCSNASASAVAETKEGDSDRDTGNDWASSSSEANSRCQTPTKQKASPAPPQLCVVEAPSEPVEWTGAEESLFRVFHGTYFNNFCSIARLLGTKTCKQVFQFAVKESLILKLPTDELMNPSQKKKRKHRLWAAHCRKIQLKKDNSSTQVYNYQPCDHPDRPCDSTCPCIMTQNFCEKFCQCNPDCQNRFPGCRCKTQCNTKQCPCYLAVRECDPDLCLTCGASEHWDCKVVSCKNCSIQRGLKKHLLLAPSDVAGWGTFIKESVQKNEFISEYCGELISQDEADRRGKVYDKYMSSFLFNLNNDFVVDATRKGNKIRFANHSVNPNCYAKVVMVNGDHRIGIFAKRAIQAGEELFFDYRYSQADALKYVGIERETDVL
UniProt Q8NI36, sequence (Q8NI36 whole entry, one chain of several): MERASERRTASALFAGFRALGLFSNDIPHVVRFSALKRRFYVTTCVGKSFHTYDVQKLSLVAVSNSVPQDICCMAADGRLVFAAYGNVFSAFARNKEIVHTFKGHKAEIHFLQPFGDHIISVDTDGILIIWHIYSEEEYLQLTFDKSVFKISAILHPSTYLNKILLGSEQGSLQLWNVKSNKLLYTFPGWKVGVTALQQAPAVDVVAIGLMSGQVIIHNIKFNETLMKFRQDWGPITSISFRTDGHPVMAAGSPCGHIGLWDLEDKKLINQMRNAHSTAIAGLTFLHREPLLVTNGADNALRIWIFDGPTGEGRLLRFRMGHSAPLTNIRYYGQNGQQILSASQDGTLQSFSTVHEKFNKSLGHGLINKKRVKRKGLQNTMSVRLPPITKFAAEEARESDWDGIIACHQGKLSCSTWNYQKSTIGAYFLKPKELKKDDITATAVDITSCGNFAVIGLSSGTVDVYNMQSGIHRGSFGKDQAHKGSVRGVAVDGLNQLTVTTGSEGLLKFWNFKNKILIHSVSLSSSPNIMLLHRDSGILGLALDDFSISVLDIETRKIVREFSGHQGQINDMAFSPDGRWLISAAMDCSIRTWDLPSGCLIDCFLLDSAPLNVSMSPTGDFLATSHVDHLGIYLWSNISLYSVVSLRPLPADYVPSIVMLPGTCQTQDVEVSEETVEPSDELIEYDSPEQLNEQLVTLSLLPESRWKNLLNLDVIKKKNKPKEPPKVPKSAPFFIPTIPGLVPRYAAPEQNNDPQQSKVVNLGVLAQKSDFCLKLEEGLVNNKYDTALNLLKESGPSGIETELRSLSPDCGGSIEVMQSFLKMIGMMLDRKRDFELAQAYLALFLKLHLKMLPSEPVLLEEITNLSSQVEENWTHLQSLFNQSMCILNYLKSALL
UniProt P24864, sequence (P24864 whole entry, one chain of several): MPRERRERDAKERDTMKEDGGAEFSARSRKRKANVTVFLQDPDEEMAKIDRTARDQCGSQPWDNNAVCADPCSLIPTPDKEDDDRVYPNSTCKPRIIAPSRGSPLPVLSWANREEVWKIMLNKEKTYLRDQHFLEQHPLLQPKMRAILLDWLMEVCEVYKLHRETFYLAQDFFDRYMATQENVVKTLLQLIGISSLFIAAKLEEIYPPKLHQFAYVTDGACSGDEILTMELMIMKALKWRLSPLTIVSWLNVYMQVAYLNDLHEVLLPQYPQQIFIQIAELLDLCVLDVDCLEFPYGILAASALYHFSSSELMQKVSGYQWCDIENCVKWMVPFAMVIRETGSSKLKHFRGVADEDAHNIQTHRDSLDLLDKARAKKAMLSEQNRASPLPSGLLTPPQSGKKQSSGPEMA
UniProt Q13557, sequence (Q13557 whole entry, one chain of several): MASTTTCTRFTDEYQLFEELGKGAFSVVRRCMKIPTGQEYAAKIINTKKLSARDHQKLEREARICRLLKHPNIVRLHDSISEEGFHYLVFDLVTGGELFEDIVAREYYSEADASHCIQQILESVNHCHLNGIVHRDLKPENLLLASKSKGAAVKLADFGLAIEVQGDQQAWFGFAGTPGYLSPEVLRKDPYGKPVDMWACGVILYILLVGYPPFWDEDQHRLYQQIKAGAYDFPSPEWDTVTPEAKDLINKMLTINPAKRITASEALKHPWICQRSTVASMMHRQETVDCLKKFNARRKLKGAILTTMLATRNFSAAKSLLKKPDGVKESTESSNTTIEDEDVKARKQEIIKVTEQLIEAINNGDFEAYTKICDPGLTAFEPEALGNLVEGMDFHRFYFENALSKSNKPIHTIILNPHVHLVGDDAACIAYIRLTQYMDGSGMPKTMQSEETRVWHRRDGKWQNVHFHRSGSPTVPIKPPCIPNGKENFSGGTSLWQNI
UniProt Q15269, sequence (Q15269 whole entry, looked up, one chain of several): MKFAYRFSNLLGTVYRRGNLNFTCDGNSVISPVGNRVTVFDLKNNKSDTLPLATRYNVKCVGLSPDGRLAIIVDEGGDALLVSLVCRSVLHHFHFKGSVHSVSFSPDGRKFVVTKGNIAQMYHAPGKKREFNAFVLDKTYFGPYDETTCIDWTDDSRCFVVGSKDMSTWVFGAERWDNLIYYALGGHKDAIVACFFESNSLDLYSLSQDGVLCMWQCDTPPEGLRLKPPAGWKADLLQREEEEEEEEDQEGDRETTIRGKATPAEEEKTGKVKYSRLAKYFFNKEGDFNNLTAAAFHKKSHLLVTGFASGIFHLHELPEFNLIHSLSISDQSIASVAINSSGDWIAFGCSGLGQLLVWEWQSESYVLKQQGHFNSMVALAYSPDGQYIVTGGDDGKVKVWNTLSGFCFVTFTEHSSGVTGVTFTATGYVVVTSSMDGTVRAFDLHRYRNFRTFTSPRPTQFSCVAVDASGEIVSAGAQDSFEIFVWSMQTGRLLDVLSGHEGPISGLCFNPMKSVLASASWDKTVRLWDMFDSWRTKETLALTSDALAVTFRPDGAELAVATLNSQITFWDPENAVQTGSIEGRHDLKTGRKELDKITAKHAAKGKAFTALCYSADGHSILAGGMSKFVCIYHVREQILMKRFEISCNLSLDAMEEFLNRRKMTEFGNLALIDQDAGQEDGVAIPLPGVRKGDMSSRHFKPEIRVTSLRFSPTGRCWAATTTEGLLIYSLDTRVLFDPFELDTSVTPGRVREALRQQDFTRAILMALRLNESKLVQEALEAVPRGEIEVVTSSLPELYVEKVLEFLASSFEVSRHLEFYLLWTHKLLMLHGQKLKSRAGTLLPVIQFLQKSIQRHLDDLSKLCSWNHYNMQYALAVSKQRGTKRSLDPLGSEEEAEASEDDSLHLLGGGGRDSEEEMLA
UniProt Q9Y5U2, sequence (Q9Y5U2 whole entry, one chain of several): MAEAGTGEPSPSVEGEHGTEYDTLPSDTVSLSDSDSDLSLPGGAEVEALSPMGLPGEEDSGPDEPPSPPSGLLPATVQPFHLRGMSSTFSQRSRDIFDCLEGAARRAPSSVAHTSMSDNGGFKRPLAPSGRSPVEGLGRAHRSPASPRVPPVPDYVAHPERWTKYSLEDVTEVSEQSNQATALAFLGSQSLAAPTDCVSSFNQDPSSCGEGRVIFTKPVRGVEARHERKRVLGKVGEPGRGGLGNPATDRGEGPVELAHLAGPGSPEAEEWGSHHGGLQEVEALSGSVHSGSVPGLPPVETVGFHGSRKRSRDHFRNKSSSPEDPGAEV

With HMGN4 (UniProt O00479), the NP40-soluble protein abundance (concentration: 1mM) came to 1.024 ± 0.01; the NP40-soluble protein abundance (concentration: 2mM) came to 1.01 ± 0.047; the NP40-soluble protein abundance (concentration: 4mM) amounted to 1.04 ± 0.056; the NP40-soluble protein abundance (concentration: 6mM) was found to be 1.1 ± 0.07; the NP40-soluble protein abundance (concentration: 8mM) is 1.08 ± 0.075; the NP40-soluble protein abundance (concentration: 10mM) came out at 1.22 ± 0.076.
For A0A0A0MTB8|Q8NI36 (UniProt Q8NI36), the NP40-soluble protein abundance runs as follows: (concentration: 1mM) 1.1 ± 0.06; (concentration: 2mM) 1.15 ± 0.11; (concentration: 4mM) 1.37 ± 0.12; (concentration: 6mM) 1.55 ± 0.11; (concentration: 8mM) 1.73 ± 0.16; (concentration: 10mM) 1.78 ± 0.086.
On to “E9PBG7|E9PF82|Q13557|Q13557-10|Q13557-11|Q13557-12|Q13557-3|Q13557-4|Q13557-5|Q13557-6|Q13557-8|Q13557-9 (UniProt Q13557)”, for which the NP40-soluble protein abundance came to 0.94 ± 0.026 (concentration: 1mM); 0.989 ± 0.049 (concentration: 2mM); 0.903 ± 0.017 (concentration: 4mM); 0.89 ± 0.054 (concentration: 6mM); 0.878 ± 0.022 (concentration: 8mM); 0.88 ± 0.027 (concentration: 10mM).
For F6U236|Q9BY11 (UniProt Q9BY11), the NP40-soluble protein abundance reads like this: (concentration: 1mM) 0.978 ± 0.036; (concentration: 2mM) 1.03 ± 0.057; (concentration: 4mM) 0.968 ± 0.018; (concentration: 6mM) 1 ± 0.063; (concentration: 8mM) 0.978 ± 0.069; (concentration: 10mM) 0.989 ± 0.054.
Consider K7EIU8|Q13485 (UniProt Q13485), for which the NP40-soluble protein abundance (concentration: 1mM) worked out at 0.986 ± 0.065; the NP40-soluble protein abundance (concentration: 2mM) is 0.936 ± 0.062; the NP40-soluble protein abundance (concentration: 4mM) amounted to 0.99 ± 0.091; the NP40-soluble protein abundance (concentration: 6mM) is 1.04 ± 0.084; the NP40-soluble protein abundance (concentration: 8mM) came out at 1.08 ± 0.08; the NP40-soluble protein abundance (concentration: 10mM) was 1.03 ± 0.093.
Regarding H7BXF5|Q9H0E3-3 (UniProt Q9H0E3), the NP40-soluble protein abundance by setting is: (concentration: 1mM) 1.05 ± 0.041; (concentration: 2mM) 1.09 ± 0.035; (concentration: 4mM) 1.02 ± 0.03; (concentration: 6mM) 1.03 ± 0.039; (concentration: 8mM) 0.993 ± 0.016; (concentration: 10mM) 1.05 ± 0.057.
Regarding UniProt O75037|O75037-2, the NP40-soluble protein abundance runs as follows: (concentration: 1mM) 1.03 ± 0.042; (concentration: 2mM) 1.06 ± 0.018; (concentration: 4mM) 1.04 ± 0.05; (concentration: 6mM) 1.01 ± 0.04; (concentration: 8mM) 1 ± 0.032; (concentration: 10mM) 1.04 ± 0.052.
On to “A0A0A0MSY9|Q92800|Q92800-2|Q92800-3|Q92800-4|Q92800-5 (UniProt Q92800)”, for which the NP40-soluble protein abundance by setting is: (concentration: 1mM) 0.978 ± 0.017; (concentration: 2mM) 0.97 ± 0.022; (concentration: 4mM) 0.9794 ± 0.0047; (concentration: 6mM) 0.994 ± 0.016; (concentration: 8mM) 0.999 ± 0.019; (concentration: 10mM) 1.001 ± 0.0058.
As for B0QXZ5|O96015 (UniProt O96015), the NP40-soluble protein abundance (concentration: 1mM) stood at 1 ± 0.02; the NP40-soluble protein abundance (concentration: 2mM) was determined as 1.01 ± 0.047; the NP40-soluble protein abundance (concentration: 4mM) came to 0.983 ± 0.018; the NP40-soluble protein abundance (concentration: 6mM) stood at 0.998 ± 0.021; the NP40-soluble protein abundance (concentration: 8mM) is 0.996 ± 0.019; the NP40-soluble protein abundance (concentration: 10mM) is 0.9826 ± 0.0082.
Regarding J3KNV1|O60281 (UniProt O60281), the NP40-soluble protein abundance by setting is: (concentration: 1mM) 1.02 ± 0.034; (concentration: 2mM) 1.08 ± 0.024; (concentration: 4mM) 1.016 ± 0.0028; (concentration: 6mM) 0.966 ± 0.034; (concentration: 8mM) 0.968 ± 0.02; (concentration: 10mM) 0.985 ± 0.041.
On to ZC3H11A (UniProt O75152), for which the NP40-soluble protein abundance runs as follows: (concentration: 1mM) 0.86 ± 0.11; (concentration: 2mM) 0.883 ± 0.1; (concentration: 4mM) 0.853 ± 0.13; (concentration: 6mM) 0.936 ± 0.094; (concentration: 8mM) 0.933 ± 0.098; (concentration: 10mM) 1.03 ± 0.098.
With “C9J2U0|I3L413|P24864|P24864-2|P24864-3 (UniProt P24864)”, the NP40-soluble protein abundance turned out to be 0.913 ± 0.0092 (concentration: 1mM); 0.822 ± 0.076 (concentration: 2mM); 0.935 ± 0.011 (concentration: 4mM); 0.936 ± 0.032 (concentration: 6mM); 0.9933 ± 0.0062 (concentration: 8mM); 0.953 ± 0.07 (concentration: 10mM).
Regarding KPNA4 (UniProt O00629), the NP40-soluble protein abundance (concentration: 1mM) was found to be 1.07 ± 0.029; the NP40-soluble protein abundance (concentration: 2mM) amounted to 1.074 ± 0.0097; the NP40-soluble protein abundance (concentration: 4mM) amounted to 1.07 ± 0.016; the NP40-soluble protein abundance (concentration: 6mM) was found to be 1.03 ± 0.047; the NP40-soluble protein abundance (concentration: 8mM) is 1.05 ± 0.051; the NP40-soluble protein abundance (concentration: 10mM) stood at 1.05 ± 0.037.
For the target “C9JJV1|Q9Y5U2|Q9Y5U2-2|A6NCC9|C9JHT9|E9PME3 (UniProt Q9Y5U2)”, the NP40-soluble protein abundance is, setting by setting: (concentration: 1mM) 1.01 ± 0.013; (concentration: 2mM) 1.04 ± 0.076; (concentration: 4mM) 1.01 ± 0.01; (concentration: 6mM) 0.968 ± 0.047; (concentration: 8mM) 0.951 ± 0.048; (concentration: 10mM) 0.968 ± 0.068.
Regarding A0A0B4J2E5|Q15269 (UniProt Q15269), the NP40-soluble protein abundance is 1.05 ± 0.019 (concentration: 1mM); 1.04 ± 0.098 (concentration: 2mM); 1.23 ± 0.043 (concentration: 4mM); 1.38 ± 0.036 (concentration: 6mM); 1.56 ± 0.074 (concentration: 8mM); 1.52 ± 0.095 (concentration: 10mM).

Values taken from the supplement of paper PMC6411743.
